Hit rate of the full screen: of about 310,000 compounds, about 14,000 (4.5%) showed an effect of 50% or more. Effects have a minus sign here. The entries come from a sample that favours strong results as a whole.
target: human ether-à-go-go-related gene (hERG) potassium channel (human, UniProt Q12809); experiment: primary screen, population patch clamp on CHO cells stably expressing hERG; higher = less effect of the substance
Protocol: Briefly, Chinese hamster ovary (CHO) cells stably expressing the hERG channel were dislodged from tissue culture flasks and dispensed into PPC plates. […] During the recording, background leak currents were estimated by a 100 ms step to -80 mV from an initial holding potential of -70 mV and subtracted from the subsequent current measurement. The campaign was conducted in two phases using slight differences in recording protocol. In the first phase, the initial voltage pulse used a 100 ms step to -30 mV from a holding potential of -70 mV, a 2 s conditioning step to +25 mV, and a 2 s test step to -30 mV. During the second phase of the screen, the potential during the conditioning step was raised to +45 mV. In both phases of the campaign, a secondary voltage pulse was applied using the same parameters as the second phase initial pulse. The initial and secondary pulses were applied in the absence of compound, and upon application of 1 μM and 10 μM test concentrations. […]
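Note: peak tail current of the secondary pulse compared with the same well before compound.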

Chain of human ether-à-go-go-related gene (hERG) potassium channel (Q12809 whole entry, looked up): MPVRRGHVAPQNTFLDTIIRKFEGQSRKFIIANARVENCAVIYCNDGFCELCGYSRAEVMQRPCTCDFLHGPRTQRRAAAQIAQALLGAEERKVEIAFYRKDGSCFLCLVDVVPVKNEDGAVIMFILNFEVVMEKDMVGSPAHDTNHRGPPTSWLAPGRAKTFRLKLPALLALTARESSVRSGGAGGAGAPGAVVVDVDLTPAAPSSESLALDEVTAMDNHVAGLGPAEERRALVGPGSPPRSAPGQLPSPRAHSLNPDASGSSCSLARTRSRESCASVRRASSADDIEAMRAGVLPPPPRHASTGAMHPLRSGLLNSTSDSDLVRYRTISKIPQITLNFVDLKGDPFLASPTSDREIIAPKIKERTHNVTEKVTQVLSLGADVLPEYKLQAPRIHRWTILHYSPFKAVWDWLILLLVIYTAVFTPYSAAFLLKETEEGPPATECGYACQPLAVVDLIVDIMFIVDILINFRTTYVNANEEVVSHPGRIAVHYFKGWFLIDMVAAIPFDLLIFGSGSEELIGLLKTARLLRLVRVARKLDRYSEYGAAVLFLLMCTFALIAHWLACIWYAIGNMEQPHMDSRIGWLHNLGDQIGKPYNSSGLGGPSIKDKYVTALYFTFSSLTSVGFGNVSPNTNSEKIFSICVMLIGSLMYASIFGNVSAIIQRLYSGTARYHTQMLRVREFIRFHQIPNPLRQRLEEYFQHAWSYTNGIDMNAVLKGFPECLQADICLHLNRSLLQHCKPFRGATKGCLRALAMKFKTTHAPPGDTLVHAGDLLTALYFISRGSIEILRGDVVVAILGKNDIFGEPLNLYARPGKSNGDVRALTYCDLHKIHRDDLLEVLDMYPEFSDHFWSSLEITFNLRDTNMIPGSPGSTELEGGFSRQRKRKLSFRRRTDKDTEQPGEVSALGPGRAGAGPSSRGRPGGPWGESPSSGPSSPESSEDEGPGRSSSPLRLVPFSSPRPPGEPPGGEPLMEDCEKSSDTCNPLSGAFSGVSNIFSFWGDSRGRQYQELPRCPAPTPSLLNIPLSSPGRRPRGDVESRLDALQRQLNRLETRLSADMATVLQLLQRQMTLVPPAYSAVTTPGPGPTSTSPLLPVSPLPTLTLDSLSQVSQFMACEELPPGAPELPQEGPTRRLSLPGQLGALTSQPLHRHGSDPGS

| Structure (SMILES) | hERG current change (%, negative = inhibition) at 10uM |
| --- | --- |
| CCN(CC(=O)Nc1ccc(OC)cc1)CC(=O)Nc1cccc(C#N)c1 | 0.389% |
| Cc1cccc(C)c1NC(=O)C1CCCN1S(=O)(=O)c1ccccc1 (centres unmarked) | 4.4% |
| CCc1noc(C)c1C(=O)Nc1ccc(Cl)c(S(=O)(=O)N2CCCCC2)c1 | -71.2% |
| C[n+]1c(-c2ccccc2)sc2ccccc21.[O-][Cl+3]([O-])([O-])[O-] | 23.1% |
| CN(C)S(=O)(=O)c1ccc(C(=O)NCc2nc3ccccc3s2)cc1 | 1.24% |
| COc1cc(OC)c(OC)cc1CN1CCN(C(=O)COc2ccc3ccccc3c2)CC1.O=C(O)C(=O)O | -36.4% |
| Cc1cccc(-c2nnc(SCC(=O)O)n2Cc2ccccc2)c1 | -6.26% |
| Cc1c(NC(=O)Cc2ccccc2)cccc1C(=O)NN1C(=O)c2ccccc2C1=O | -10.2% |
| Cc1nc2cc(-c3ccc(Cl)cc3)nn2c(C)c1CCC(=O)NC(C)c1ccc2c(c1)OCCO2 (centres unmarked) | -23.8% |
| COc1ccc(NC(=O)CN2CCN(c3ccc(Cl)cc3)CC2)c(OC)c1 | -12.7% |
| COc1ccc([N+](=O)[O-])cc1N(CC(O)CN1CCCCC1)S(=O)(=O)c1ccc(C)cc1 (centres unmarked) | -42.7% |
| Cn1cc(CN2CCCC(CNS(=O)(=O)c3cccc4cccnc34)C2)cn1 (centres unmarked) | 5.77% |
| CCCCCn1c(=O)c(C(=O)OCC)c(Cl)c2ccccc21 | -73.8% |
| Cc1cc(N2CCN(C)CC2)nc2ccc(NC(=O)c3ccccc3F)cc12 | -58.4% |
| CN(C)S(=O)(=O)c1ccc(N2CCOCC2)c(C(=O)NCc2ccc3c(c2)OCO3)c1 | -14.7% |
| Cc1ccc(S(=O)(=O)C2(C(=O)NCc3ccccc3Cl)CC2)cc1 | -15.2% |
| CCN(C(=O)C(C)OC(=O)CCCNC(=O)c1ccc(Cl)cc1)c1ccccc1 (centres unmarked) | -25.1% |
| CCOc1ccccc1C1CC(c2ccc(Br)cc2)Nc2nc(N)nn21 (centres unmarked) | -55.1% |
| Cc1ccc(C)c(S(=O)(=O)Nc2ccc(C(=O)NCCc3ccccn3)cc2)c1 | 10.2% |
| O=C(COC(=O)C1CCC(=O)N1)Nc1ccc(Br)cc1 (centres unmarked) | 12% |
| CN(C(=O)CSC1=Nc2ccccc2C2=NC(c3ccccc3)C(=O)N12)C1CCCCC1 (centres unmarked) | -73% |
| CC1CC(C)CN(C(=O)/C(=C\c2ccccc2)c2ccccc2)C1 (centres unmarked) | -27.4% |

| Structure (SMILES) | hERG current change (%, negative = inhibition) at 10uM |
| --- | --- |
| CN(C)CCN(C(=O)c1ccc(S(=O)(=O)N(C)CC2CCCO2)cc1)c1nc2cc3c(cc2s1)OCO3.Cl (centres unmarked) | -43.2% |
| N#C/C(=C/c1ccc(Sc2nc3ccccc3[nH]2)o1)c1ccccc1F | -7.86% |
| CCOc1ccccc1Cn1c(=O)oc2ccc(C)cc21 | 11.1% |
| Cc1cccc(/C=C2/Sc3ccc(C(=O)NCCN4CCCC4)cc3NC2=O)c1 | -54.7% |
| O=C(Cn1nc(Cc2ccncc2)c2ccccc2c1=O)N1CCc2ccccc2C1 | -44.4% |
| O=C(OC(C(=O)NCc1cccs1)c1ccccc1F)c1ccco1 (centres unmarked) | 20.5% |
| CN1CCN(C(=O)/C(=C/c2ccccc2F)NC(=O)c2ccccc2)CC1 | -29.2% |
| COc1ccc(S(=O)(=O)N(C)c2ccc(C(=O)N3CCOCC3)cc2)cc1 | -6.62% |
| CCCn1cc(CN2CCC(n3nccc3NC(=O)c3ccc4c(c3)OCO4)CC2)c(C)n1 | -5.62% |
| Cc1cccc(OCC(=O)OCC(=O)c2c(N)n(C)c(=O)n(C)c2=O)c1C | -1.84% |
| O=C(NCc1ccccn1)c1cc(-c2ccccc2)nc2ccccc12 | -25.2% |
| O=C1NC(=S)S/C1=C/c1ccc(Oc2cnccn2)cc1 | 20% |
| CC1CC(C)CN(c2ncnc3c2cnn3C)C1 (centres unmarked) | -69.8% |
| CC(C)C(=O)N1CCN(c2ccc(NC(=O)c3ccc(Br)o3)cc2)CC1 | -0.0806% |
| Cc1ccc(CN2CCCC(C(=O)N3CCCC3)C2)cc1.O=C(O)C(=O)O (centres unmarked) | -5.83% |
| O=C(Cc1ccccc1)Nc1ccc(SC(F)F)cc1 | -29.7% |
| CCCCCCn1c(CN2CCN(C(=O)c3ccco3)CC2)nc2c1c(=O)n(C)c(=O)n2C | -65.8% |
| Cc1ccc2[nH]c(=O)c(CN(Cc3ccco3)C(=O)N3CCOCC3)cc2c1 | -0.449% |
| O=C(Nc1nnc(Cc2ccccc2)s1)Nc1ccccc1F | 11.1% |
| C=CCC1(CC=C)CCCN1C(=O)C1CCC(=O)N(CCc2ccc(OC)cc2)C1 (centres unmarked) | -18.6% |
| CCCN(C(=O)c1cnccn1)c1c(N)n(Cc2ccccc2)c(=O)[nH]c1=O | 0.0848% |
| O=C(NC1CCCc2c1cnn2-c1cc(F)cc(F)c1)c1ccncc1 (centres unmarked) | -64.1% |

| Structure (SMILES) | hERG current change (%, negative = inhibition) at 10uM |
| --- | --- |
| CCn1c(C)[n+](CC)c2ccc(C(=O)N(C)c3ccccc3)cc21.[I-] | 37.4% |
| CN1CCN(C(=O)c2cnn(-c3ccccc3)c2NC(=O)c2cccs2)CC1 | -29.2% |
| Cc1c(OC(C)C(=O)NCCCN2CCOCC2)ccc2c1oc(=O)c1ccccc12 (centres unmarked) | 6.19% |
| COc1cc(CC(=O)NCC2CCCCC2)cc(OC)c1OC | 19.6% |
| Cc1ccc(C(=O)c2c3ccc(C(F)(F)F)cc3nn2CCC(N)=O)cc1 | -5.81% |
| CCOc1cc(C(=O)NN2CCOCC2)cc(OCC)c1OCC | 35.2% |
| CCOC(=O)c1cc(CC)sc1NC(=O)CN1CCN(C(=O)C2CCCO2)CC1 (centres unmarked) | -65.9% |
| COc1cccc(/C=C/C(=O)OCC(=O)NCC2CCCCC2)c1OC | 8.32% |
| C=CCn1c(COc2ccc(Cl)cc2)nnc1SCc1ccc(C#N)cc1 | -69.8% |
| CCc1ccc(-c2cc3c(=O)n(CC(=O)NCCCN4CCC(Cc5ccccc5)CC4)nc(C)n3n2)cc1 | 2.48% |
| O=C(NCCOc1ccc(Cl)cc1)c1cccc(S(=O)(=O)N2CCCC2)c1 | -51.8% |
| CN1CCN(CCCNC(=O)c2cc3c(=O)oc4ccccc4c3s2)CC1 | -14.2% |
| O=C(Nc1ccc(N2CCN(C(=O)c3cccs3)CC2)cc1)c1ccco1 | 17.7% |
| CCn1ccnc1CN(C)Cc1cn(-c2ccccc2)nc1-c1ccc(OC)cc1F | -44.9% |
| Cc1ccc(C(=O)c2cc(C)sc2NC(=O)CN2CCN(C(=O)c3ccco3)CC2)cc1 | -11.7% |
| CCNC(=O)/C(C#N)=C/c1c(N2CCN(c3ccccc3)CC2)nc2ccccn2c1=O | -66.3% |
| Cc1ccsc1/C=N/NC(=O)CN1CCN(S(=O)(=O)c2ccc(Br)cc2)CC1 | -41.7% |
| COCCNCC1C(Oc2ccc(Cl)cc2)C(=O)N1c1ccccc1C.Cl (centres unmarked) | -8.44% |
| COc1ccccc1CN(C)C(=O)c1cccc(S(=O)(=O)N2CCc3ccccc3C2)c1 | -4.08% |
| O=C1c2ccccc2C(=O)N1CCCc1nc2ccccc2c(=O)n1-c1cccnc1 | -39.7% |
| CCOc1ccccc1NC(=O)COC(=O)C(Cc1ccccc1)NC(=O)c1ccco1 (centres unmarked) | -8.33% |
| O=C(CN1C(=O)NC(Cc2ccccc2)C1=O)Nc1ccc(OC(F)F)cc1 (centres unmarked) | -66.9% |

| Structure (SMILES) | hERG current change (%, negative = inhibition) at 10uM |
| --- | --- |
| O=C(NCCOc1ccc(Cl)cc1)c1ccc2c(c1)OCCO2 | -7.8% |
| CCN(CC)C(=O)CSc1nc2ccccc2c(=O)n1CC | -1.18% |
| Cc1ccc(NC(=O)Cn2c(CCC(=O)O)ccc2-c2cccs2)cc1Cl | -75.3% |
| CCO[C@@H]1OC(C(=O)O)=C[C@H](c2coc3ccccc3c2=O)[C@H]1CCCO | 18.9% |
| CCC(=O)c1ccc(OCC(=O)OCC(=O)N2c3ccccc3NC(=O)C2(C)C)cc1 | 2.82% |
| CCC(C)NC(=O)CCc1c(C)nc2c(c(C)nn2-c2ccccc2)c1C (centres unmarked) | -1.82% |
| COc1ccc(-c2cn3c(C)c(C(=O)NC(C)C)sc3n2)cc1 | 6.65% |
| COc1ccc(C(CC(=O)O)NC(=O)COc2ccc(C)cc2)cc1OC (centres unmarked) | 15.2% |
| N#CC(c1ccccc1)N1CCOCC1 (centres unmarked) | 6.63% |
| O=C(O/N=C\c1ccc(N2CCCCC2)c([N+](=O)[O-])c1)c1ccc(Cl)cc1Cl | -1.17% |
| NC(=O)c1ccc(NC(=O)CN2CCN(c3ccc(Cl)cc3)CC2)cc1 | -51.3% |
| COc1ccc(CCn2c(=S)[nH]c3cc(C(=O)NCc4ccco4)ccc3c2=O)cc1OC | -1.08% |
| O=C(CSc1nncn1-c1cccnc1)Nc1cccc([N+](=O)[O-])c1 | 4.83% |
| Cc1ccc2c(c1)[C@@H]1CN(C)CC[C@@H]1N2S(=O)(=O)c1ccc([N+](=O)[O-])cc1.Cl | -75% |
| O=C(CSc1nnc2ccc(-c3ccccn3)nn12)NCCc1ccccc1 | -6.49% |
| Cc1ccc(C(=O)Nc2ccccn2)cc1S(=O)(=O)N1CCOCC1 | -5.72% |
| O=C(Nc1cc(Cl)ccc1O)C1CC(c2ccccc2O)=NO1 (centres unmarked) | -5.36% |
| O=C1NCN(c2ccccc2)C12CCNCC2 | 3.05% |
| O=C(O)CCCCCCCCc1cn(Cc2ccc(C(=O)c3ccccc3)cc2)nn1 | 19.5% |
| COc1ccc(NC(=O)C23CC4CC(C2)CC(n2cnc(Br)n2)(C4)C3)c(OC)c1 | -23.4% |

Reference: paper PMC4336329 (PLoS ONE, 2015)
